From PubChem BioAssay
Activity calls are given as the source filed them.

How the values were obtained:
Albumin (Bos taurus) = Albumin (Bos taurus) (UniProt P02769); experiment: bovine serum albumin binders on microarray, profiling panel, artefact control for SMM control protein annotation, biochemical, small-molecule microarray, Alexa647 label, 635/667 nm fluorescence (AID 1118); details: BSA-A647 binding, fluorescence 635 nm, higher = more signal;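 note: score merges 667 nm emission intensity and signal-to-noise per printed compound spot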
[1] = small-molecule microarray binders of probe aXIP, primary screen, biochemical, NeuroSMM set, 635/667 nm fluorescence (AID 1119); details: higher = more signal, called active from +8 up or from −8 down;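 note: probe is the protein aXip251-270 applied at 1 µg/mL to compound-printed slides; binding of probe to printed compounds measured as 667 nm fluorescence plus signal to noise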
[2] = small-molecule binders of probe aNOTCH3, primary screen, biochemical, small-molecule microarray, 635/667 nm fluorescence (AID 1120); details: higher = more signal;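 note: probe is a biotin-tagged antibody raised against NOTCH3 rather than NOTCH3 protein; score merges spot fluorescence near 667 nm with spot signal to noise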
[3] = small-molecule binders of probe aNOTCH2, primary screen, biochemical, small-molecule microarray, 635/667 nm fluorescence (AID 1121); details: higher = more signal;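 note: score merges feature fluorescence read at 667 nm with its signal to noise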
[4] = biological target: Carbonic anhydrase 2 (Homo sapiens) (UniProt P00918); experiment: CAII small-molecule binders, profiling panel, biochemical, small-molecule microarray, Alexa647-labelled CAII (AID 1122); details: CAII-A647 binding fluorescence, higher = more signal
[5] = COS7 lysate on small-molecule microarray, probe aHis, 635 nm (AID 1123); details: COS7 cell lysate, fluorescence, higher = more signal;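 note: z-score combines 667nm fluorescence intensity with signal-to-noise per printed compound spot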
[6] = compound binding in COS7 lysate, probe aLAP1, primary screen, cell lysate, small-molecule microarray (AID 1124); details: probe aLAP1, fluorescence, higher = more signal;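 note: lysate comes from COS7 cells expressing LAP1 and is applied at 0.3 µg/mL; score merges spot fluorescence near 667 nm with signal-to-noise over triplicate slides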
Sam68 (KHDRBS1) = experiment: Sam68 small-molecule binders, primary screen, biochemical, small-molecule microarray, 635 nm fluorescence (AID 1125); details: small-molecule microarray binding, higher = more signal;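 note: score merges 667 nm channel intensity with signal to noise over triplicate slides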
[7] = system: Chordin-like protein 2 (CHRDL2); experiment: CHRDL2 small-molecule binders, primary screen, biochemical, small-molecule microarray, 635 nm fluorescence (AID 1126); details: small-molecule microarray binding, fluorescence 635 nm; higher = more signal;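 note: printed compound slides probed with Chrdl2 protein at 4 µg/mL for 1 h at 4 C; score merges 667 nm emission intensity with signal to noise over three replicate slides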
[8] = biological target: Concanavalin-A (Canavalia ensiformis) (UniProt P02866); experiment: ConA small-molecule binders, primary screen, artefact control for SMM control protein annotation, biochemical, small-molecule microarray, Alexa647 label, 635 nm (AID 1127); details: ConA-A647 binding fluorescence, higher = more signal;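 note: z combines 667 nm emission intensity with signal-to-noise across three replicate slides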
[9] = anti-His antibody binders, primary screen, artefact control for SMM control protein annotation, biochemical, small-molecule microarray, 635 nm fluorescence (AID 1128); details: anti-His Alexa647 antibody binding, higher = more signal;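 note: score merges feature fluorescence with signal-to-noise for each printed compound spot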
[10] = system: Human papillomavirus type 1a E7 protein (residues 1-88); experiment: HPV1a E7 small-molecule binders, primary screen, biochemical, small-molecule microarray, residues 1-88, 635 nm (AID 1129); details: small-molecule microarray binding, fluorescence 635 nm; higher = more signal
[11] = biological target: Focal adhesion kinase 1 (Homo sapiens) (UniProt Q05397); experiment: small-molecule microarray binders of FAK, primary screen, biochemical, 635/667 nm fluorescence, BSA, DTT (AID 1130); details: PTK2 binding, 635 nm fluorescence, higher = more signal;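 note: composite of spot emission at 667 nm and signal to noise over triplicate slides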
[12] = system: Fibrinogen (Alexa647-labelled); experiment: fibrinogen binders on compound microarrays, profiling panel, artefact control for SMM control-protein annotation, biochemical, small-molecule microarray, 635/667 nm fluorescence (AID 1131); details: fibrinogen-A647 binding fluorescence, higher = more signal;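 note: z-score merges 667 nm fluorescence with per-spot signal-to-noise over triplicate slides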
[13] = biological target: Follistatin (Homo sapiens) (UniProt P19883); experiment: follistatin binders on small-molecule microarrays, primary screen, biochemical, small-molecule microarray, 635/667 nm fluorescence (AID 1132); details: FST binding, 635 nm fluorescence, higher = more signal
[14] = biological target: Fibroblast growth factor 2 (Homo sapiens) (UniProt P09038); experiment: FGF2 binders on small-molecule microarrays, primary screen, biochemical, small-molecule microarray, 635/667 nm fluorescence (AID 1133); details: small-molecule microarray binding, FGF2, fluorescence 635/667; higher = more signal
[15] = mitochondrial membrane potential change in A549 cells, profiling panel, cell-based, JC-1 fluorescence, basal, 24 h, 100 nL (AID 1138); details: higher = more signal;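 note: A549 lung adenocarcinoma cells under basal conditions with no added stimulus; test concentration not given here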
Lefty1 = Lefty1 binders on small-molecule microarrays, primary screen, biochemical, small-molecule microarray, 635/667 nm fluorescence (AID 1139); details: small-molecule microarray binding, fluorescence 635/667; higher = more signal
[16] = system: wheat germ agglutinin (Triticum aestivum), Alexa647-labelled; experiment: wheat germ agglutinin binders on compound microarrays, profiling panel, artefact control for SMM control-protein annotation, biochemical, small-molecule microarray, 635/667 nm fluorescence (AID 1140); details: WGA-A647 binding, 635 nm fluorescence, higher = more signal;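 note: score merges 667 nm feature emission with signal to noise over triplicate slides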
[17] = biological target: Luciferin 4-monooxygenase (Photinus pyralis) (UniProt P08659); experiment: firefly luciferase enzyme inhibitors, primary screen, biochemical, luminescence, purified enzyme, 2006 set (AID 1141); details: SteadyGlo luminescence, 30 min, higher = more signal, called active from +8 up or from −8 down;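 note: cell-free assay with purified firefly luciferase at 100 ng per well in PBS; test concentration not given here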
Chain of Luciferin 4-monooxygenase (Photinus pyralis) (P08659 whole entry, looked up): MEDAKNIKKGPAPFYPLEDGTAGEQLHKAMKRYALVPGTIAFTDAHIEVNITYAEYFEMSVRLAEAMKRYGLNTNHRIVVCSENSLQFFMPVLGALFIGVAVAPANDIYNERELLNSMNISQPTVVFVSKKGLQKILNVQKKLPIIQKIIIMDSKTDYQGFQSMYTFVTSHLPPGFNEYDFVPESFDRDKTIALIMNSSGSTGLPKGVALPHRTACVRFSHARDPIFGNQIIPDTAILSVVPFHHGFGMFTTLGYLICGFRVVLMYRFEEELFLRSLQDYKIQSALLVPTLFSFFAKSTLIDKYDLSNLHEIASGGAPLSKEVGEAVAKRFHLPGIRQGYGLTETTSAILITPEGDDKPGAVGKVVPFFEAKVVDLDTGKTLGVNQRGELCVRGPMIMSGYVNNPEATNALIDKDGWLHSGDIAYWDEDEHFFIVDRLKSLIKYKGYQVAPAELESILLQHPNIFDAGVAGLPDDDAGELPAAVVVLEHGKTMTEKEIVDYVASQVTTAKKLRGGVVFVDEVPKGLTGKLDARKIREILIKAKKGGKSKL

Chain of Focal adhesion kinase 1 (Homo sapiens) (Q05397 whole entry, looked up): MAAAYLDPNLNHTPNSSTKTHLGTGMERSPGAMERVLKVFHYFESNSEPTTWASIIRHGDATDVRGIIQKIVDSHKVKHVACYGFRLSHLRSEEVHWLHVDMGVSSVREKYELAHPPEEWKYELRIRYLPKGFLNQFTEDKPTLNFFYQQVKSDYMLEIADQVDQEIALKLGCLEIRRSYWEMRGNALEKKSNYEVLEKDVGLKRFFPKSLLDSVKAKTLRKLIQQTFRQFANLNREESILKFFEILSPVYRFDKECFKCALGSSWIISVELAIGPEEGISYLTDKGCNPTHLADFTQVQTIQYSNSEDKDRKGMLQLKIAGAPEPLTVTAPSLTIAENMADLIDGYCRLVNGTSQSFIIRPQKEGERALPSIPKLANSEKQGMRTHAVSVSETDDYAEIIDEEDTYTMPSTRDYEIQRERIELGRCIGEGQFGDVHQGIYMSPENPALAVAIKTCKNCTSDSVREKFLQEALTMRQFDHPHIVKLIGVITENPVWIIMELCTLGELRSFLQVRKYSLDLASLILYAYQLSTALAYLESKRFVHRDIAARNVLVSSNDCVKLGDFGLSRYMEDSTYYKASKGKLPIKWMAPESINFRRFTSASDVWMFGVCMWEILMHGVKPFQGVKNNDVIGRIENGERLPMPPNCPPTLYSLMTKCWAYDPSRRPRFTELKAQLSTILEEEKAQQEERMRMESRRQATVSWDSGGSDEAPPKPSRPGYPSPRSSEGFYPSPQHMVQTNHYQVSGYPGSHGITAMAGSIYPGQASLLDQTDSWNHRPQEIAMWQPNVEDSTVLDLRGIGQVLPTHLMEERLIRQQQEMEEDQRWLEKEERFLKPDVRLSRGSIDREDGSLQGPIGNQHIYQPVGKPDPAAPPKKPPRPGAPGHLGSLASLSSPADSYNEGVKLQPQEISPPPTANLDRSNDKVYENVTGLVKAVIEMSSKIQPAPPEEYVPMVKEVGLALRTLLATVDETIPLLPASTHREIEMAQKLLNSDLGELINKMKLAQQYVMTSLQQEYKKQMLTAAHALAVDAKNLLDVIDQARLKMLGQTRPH
Chain of Fibroblast growth factor 2 (Homo sapiens) (P09038 whole entry, looked up): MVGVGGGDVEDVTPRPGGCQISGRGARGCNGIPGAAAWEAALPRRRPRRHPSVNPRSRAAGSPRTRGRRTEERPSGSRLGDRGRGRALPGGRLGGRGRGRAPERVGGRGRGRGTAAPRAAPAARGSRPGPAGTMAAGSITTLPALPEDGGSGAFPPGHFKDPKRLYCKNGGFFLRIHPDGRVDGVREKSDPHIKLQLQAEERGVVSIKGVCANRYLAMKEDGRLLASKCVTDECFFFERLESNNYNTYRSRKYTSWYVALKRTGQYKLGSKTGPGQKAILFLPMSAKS
Chain of Concanavalin-A (Canavalia ensiformis) (P02866 whole entry, looked up): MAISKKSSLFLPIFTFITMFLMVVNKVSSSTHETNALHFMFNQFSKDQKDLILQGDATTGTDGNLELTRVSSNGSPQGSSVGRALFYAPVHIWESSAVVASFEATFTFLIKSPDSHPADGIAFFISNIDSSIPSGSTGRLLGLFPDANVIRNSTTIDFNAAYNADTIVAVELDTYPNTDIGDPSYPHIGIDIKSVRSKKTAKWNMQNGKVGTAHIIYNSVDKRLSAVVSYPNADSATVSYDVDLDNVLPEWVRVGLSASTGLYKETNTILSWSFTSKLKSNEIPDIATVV
Chain of Follistatin (Homo sapiens) (P19883 whole entry, looked up): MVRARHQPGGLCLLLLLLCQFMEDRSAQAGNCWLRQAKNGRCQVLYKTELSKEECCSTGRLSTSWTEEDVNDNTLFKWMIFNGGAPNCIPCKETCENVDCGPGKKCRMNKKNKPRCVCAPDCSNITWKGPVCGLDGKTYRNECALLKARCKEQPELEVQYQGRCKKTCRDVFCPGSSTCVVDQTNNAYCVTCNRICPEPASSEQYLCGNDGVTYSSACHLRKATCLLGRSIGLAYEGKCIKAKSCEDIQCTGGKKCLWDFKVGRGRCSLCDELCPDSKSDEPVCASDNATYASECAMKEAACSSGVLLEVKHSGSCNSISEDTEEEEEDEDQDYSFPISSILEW
Chain of Albumin (Bos taurus) (P02769 whole entry, looked up): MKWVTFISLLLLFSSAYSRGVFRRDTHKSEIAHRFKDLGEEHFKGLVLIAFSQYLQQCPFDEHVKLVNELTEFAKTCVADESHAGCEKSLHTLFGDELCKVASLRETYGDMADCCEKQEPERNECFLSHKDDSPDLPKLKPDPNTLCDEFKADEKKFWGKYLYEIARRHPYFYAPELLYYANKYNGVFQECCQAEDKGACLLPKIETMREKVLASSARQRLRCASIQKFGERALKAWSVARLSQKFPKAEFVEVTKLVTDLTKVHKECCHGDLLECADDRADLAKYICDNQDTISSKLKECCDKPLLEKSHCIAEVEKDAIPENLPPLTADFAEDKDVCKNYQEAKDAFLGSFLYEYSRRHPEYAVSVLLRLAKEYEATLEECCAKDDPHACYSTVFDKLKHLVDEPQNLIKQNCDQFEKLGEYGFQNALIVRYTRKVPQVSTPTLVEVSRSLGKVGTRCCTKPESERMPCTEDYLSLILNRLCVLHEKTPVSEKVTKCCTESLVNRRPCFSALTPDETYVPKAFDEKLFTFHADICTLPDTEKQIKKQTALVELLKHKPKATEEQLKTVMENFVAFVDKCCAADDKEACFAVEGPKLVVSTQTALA

Row | Compound | composite z-score (Albumin (Bos taurus)) | composite Z-score [1] | composite z-score [2] | composite z-score [3] | composite z-score [4] | composite z-score [5] | composite z-score [6] | composite z-score (Sam68 (KHDRBS1)) | composite z-score [7] | composite z-score [8] | composite z-score [9] | composite z-score [10] | composite z-score [11] | composite z-score [12] | composite z-score [13] | composite z-score [14] | z-score [15] | composite z-score (Lefty1) | composite z-score [16] | z-score [17]
1 | CCOC(=O)[C@H](Cc1ccccc1)NC(=O)CCC1CC(OC(=O)NCCc2ccc(F)cc2)CC2(CCCC(COC(=O)NCc3cccc(C(F)(F)F)c3)O2)O1 (stereo not given in full) | 0.825 | 1.43 (inactive) | 0.148 | -0.192 | 0.499 | 2.08 | 0.137 | 1.3 | 0.285 | 1.06 | 0.554 | 1.16 | 0.31 | 0.943 | 0.787 | 0.696 | 0.578 | 1.64 | 0.502 | 0.871 (inactive)
2 | CC(CCN1CCCc2nc(C)c(C)cc21)=NOC[C@@H](C)[C@H](OCc1ccccc1)C(C)C | -0.453 | 0.081 (inactive) | -0.0918 | -0.0878 | -0.358 | 0.816 | -0.432 | -0.818 | -0.621 | -0.691 | 2.52 | -0.703 | -0.0748 | -0.9 | -0.516 | -0.165 | 1.37 | 0.241 | -0.606 | -1.14 (inactive)
3 | CCOC(=O)[C@H](CC(C)C)NC(=O)CCC1CC(OC(=O)NCCc2ccc(F)cc2)CC2(CCCC(COC(=O)NCc3cccc(C(F)(F)F)c3)O2)O1 (stereo not given in full) | 0.386 | 1.35 (inactive) | -0.0003 | -0.117 | 0.475 | 0.953 | -0.0042 | 1.21 | 0.273 | 0.542 | 0.167 | 1.15 | 0.155 | 0.619 | 0.579 | 0.987 | -0.208 | 0.549 | 0.296 | 0.507 (inactive)
4 | O=C1C2=CC[C@H]3C(=O)N(Cc4ccccc4)C(=O)[C@H]3[C@H]2[C@H](O)[C@@H]2O[C@H]12 | -0.356 | 0.0144 (inactive) | -0.199 | -0.167 | 0.0372 | -0.458 | -0.11 | 0.085 | 0.343 | -0.707 | 0.198 | 0.111 | -0.36 | 0.739 | -0.267 | -0.022 | -0.447 | -0.423 | 0.254 | -0.174 (inactive)
5 | CCOC(=O)[C@H](Cc1ccccc1)NC(=O)CCC1CC(OC(=O)NCc2cccc3ccccc23)CC2(CCCC(COC(=O)NCCOc3ccccc3)O2)O1 (stereo not given in full) | 0.0423 | 0.19 (inactive) | -0.16 | -0.0859 | 0.391 | 1.05 | 0.132 | 1.24 | 0.439 | 1.12 | 1.39 | 1.01 | 0.227 | 0.725 | 0.485 | 0.279 | -0.16 | 0.573 | 0.268 | 1.13 (inactive)
6 | CCN1C(=O)[C@H]2[C@H]3[C@H](O)[C@H](O)CC(=NOCC=C(C)CCC=C(C)C)[C@@H]3CC[C@H]2C1=O | 0.44 | -0.496 (inactive) | 0.144 | -0.118 | 0.0577 | 0.162 | 0.39 | 1.25 | 1.39 | 0.13 | 0.521 | 0.344 | -0.0746 | 0.493 | 1.31 | 1.01 | -0.717 | 1.23 | -0.207 | 0.146 (inactive)
7 | C#CCCCON=C1C[C@@H](O)[C@@H](O)[C@@H]2[C@@H]3C(=O)N([C@@H](C)c4ccccc4)C(=O)[C@@H]3CC[C@@H]12 | 0.356 | -0.51 (inactive) | 0.114 | -0.165 | 0.717 | 0.0072 | 0.0247 | -0.105 | -0.13 | 0.123 | -0.559 | -0.82 | -0.0567 | -0.181 | -0.326 | -0.141 | -0.683 | -0.32 | 0.0859 | 0.993 (inactive)
